11 compounds from PubChem BioAssay (EPA / NIEHS) can be followed below.

The nature of test [1]: CCTE_Mundy_HCI_Cortical_NOG_NeuronCount: CCTE's Neurite Outgrowth Assay in rat cortical cells for Neuron Count, Mundy Lab (AID 2284236; active = hit-call score of the fitted dose curve at least 0.9, where 1 is the maximum;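 also: neurons counted by imaging betaIII-tubulin and Hoechst stained cortical cells; cells exposed to compound for about 48 hours before fixation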). In outline: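 Read-out: neuron number by high-content imaging of betaIII-tubulin (Alexa Fluor-488) and Hoechst-labelled rat primary cortical cells.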
Test [2] in a line: CCTE_Mundy_HCI_Cortical_NOG_BPCount: CCTE's Neurite Outgrowth Assay in rat cortical cells for Branch Point Count, Mundy Lab (AID 2284237).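 Also: branch points counted about two days after chemical exposure.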 The essentials:
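Measured 50.33 h after dosing, this morphology endpoint uses rat primary cortical cultures labelled for betaIII-tubulin. Branch points are quantified by high-content imaging, with DMSO as negative control and baseline.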

Test [3] can be described thus: CCTE_Mundy_HCI_hNP1_Casp3_7: CCTE's Caspase-Glo 3/7 Assay in human neuroprogenitor cells for Apoptosis, Mundy Lab (AID 2284240). The essentials:
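Neuroepithelial-lineage stem cells from WA09 embryonic cells were treated with chemicals after 40–44 h of culture. Twenty-four hours later, caspase-3/7 activation was detected luminescently after a 30 min room-temperature reagent step, with DMSO as baseline.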

A short description of test [4]: CCTE_Mundy_HCI_hNP1_CellTiter: CCTE's Cell Titer-Glo 2 Assay in human neuroprogenitor cells for Viability, Mundy Lab (AID 2284241; active = hit-call score of the fitted dose curve at least 0.9, where 1 is the maximum;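 also: a hit is a drop in ATP luminescence versus DMSO meaning reduced viability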). The essentials: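 Measures ATP content in human neural progenitors derived from WA09 embryonic cells. Read-out at 26.5 hours after dosing, with DMSO serving as the negative control and baseline.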
In general terms: In ATP-based viability assays light output follows the ATP content of the culture.

The nature of test [5]: CCTE_Mundy_HCI_Cortical_Synap_Neur_Matur_NeuronCount: CCTE's Synaptogenesis and Neurite Maturation Assay in rat cortical cells for Neuron Count, Mundy Lab (AID 2284242; active = hit-call score of the fitted dose curve at least 0.9, where 1 is the maximum;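 as to AC50: neuron number from Hoechst nuclei and MAP2 staining by high-content imaging; hits reduce neuron count versus DMSO baseline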). The essentials: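 Rat primary cortical cells received AraC at DIV 5 to arrest glia, then were dosed with chemicals at DIV 7 through DIV 12. Fixed cells were stained for nuclei, MAP2 and synaptophysin, and neurons were counted by high-content imaging relative to DMSO.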

Read-out in test [6]: Collagen I, COL1A1 (gene 1277)
Nature of the test: BSK_MyoF_CollagenI: BioMAP Diversity Plus: MyoF Assay for Collagen I Biomarker Activity (AID 2284238). To be noted: primary human lung fibroblasts. The essentials:
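Measured by ELISA: Collagen I from human lung fibroblasts 24 h after compound addition, analysed for signal gain with DMSO as baseline; overt toxicity read from SRB staining of parallel cultures at the same time.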

Read-out in test [7]: Collagen III, COL3A1 (gene 1281)
Put plainly: BSK_MyoF_CollagenIII: BioMAP Diversity Plus: MyoF Assay for Collagen III Biomarker Activity (AID 2284239). The conditions noted are these: primary human lung fibroblasts. The essentials:
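Multiplexed cell assay in lung fibroblasts, harvested at 24 h post-dose. Collagen III detected by ELISA, with positive-direction fitting relative to DMSO vehicle.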

Read-out in test [8]: Interleukin 17F (IL17F), IL17F (gene 112744)
Nature of the test: BSK_BT_xIL17F: BioMAP Diversity Plus: BT Assay for Interleukin 17F (IL17F) Biomarker Activity (AID 2284243). The conditions noted are these: primary human B cells with PBMC. In outline:
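Luminex readout of IL-17F secretion, 24 h; cells: human B cells with PBMC; positive-direction analysis, DMSO control.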

Read-out in test [9]: Actin alpha 1 (ACTA1), ACTA1 (gene 58)
Nature of the test: BSK_MyoF_ACTA1: BioMAP Diversity Plus: MyoF Assay for Actin alpha 1 (ACTA1) Biomarker Activity (AID 2284244). The conditions noted are these: primary human lung fibroblasts. In outline:
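Human lung fibroblasts (MyoF system) dosed with test chemical for 24 h; α-SMA measured by ELISA. Gain of signal fitted relative to DMSO negative control as baseline.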

Read-out in test [10]: Interleukin 2 (IL2), IL2 (gene 3558)
Put plainly: BSK_BT_xIL2: BioMAP Diversity Plus: BT Assay for Interleukin 2 (IL2) Biomarker Activity (AID 2284245). The conditions noted are these: primary human B cells with PBMC. The essentials: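 Human B cells co-cultured with PBMC, exposed to test chemical for 24 h. Secreted IL-2 quantified by Luminex xMAP bead immunoassay; activity fitted in the positive direction relative to DMSO vehicle baseline.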

Read-out in test [11]: Collagen IV, COL4A1 (gene 1282)
Put plainly: BSK_MyoF_CollagenIV: BioMAP Diversity Plus: MyoF Assay for Collagen IV Biomarker Activity (AID 2284247). The conditions noted are these: primary human lung fibroblasts. In outline:
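Primary human lung fibroblasts were exposed to test chemicals and sampled 24 h after dosing. Collagen IV levels were measured by ELISA and fitted in the positive direction against DMSO as negative control and baseline.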

Several values for one entry are separate records, joined by “and”; a condition that tells them apart may be missing. Equal entries are not always repeated. Inconclusive results are not listed. A structure can be active in one record and inactive in another. Activity calls are given as the source filed them. The calls were made as follows, unless noted: active = hit-call score of the fitted dose curve at least 0.9, where 1 is the maximum; inactive = score below 0.9.

For the compound `COP(=O)(OC)O/C(=C\Cl)c1cc(Cl)c(Cl)cc1Cl`, the AC50 (as a rule, the midpoint of the concentration-response curve, whichever way the signal moves) in test [1] is 51.5 µM (active); in test [2], 31.1 µM (active) and 23 µM (active); in test [3], 12.4 µM (active) and 70.3 µM (active); in test [4], 23.3 µM (active) and 89 µM (active); in test [5] it was 51.5 µM (active). Also, the compound was called inactive in test [1] and in test [5].

For `CC1(C)Cc2cccc(O)c2O1`, the outcome in test [6], in [7], in test [8], in [9], in [10] and in [11] was inactive.

Consider `COC(=O)c1sccc1S(=O)(=O)NC(=O)Nc1nc(C)nc(OC)n1`, for which the result in [6], in test [7], in test [8], in test [9], in [10] and in test [11] was inactive.

In the case of `COP(=S)(OC)Oc1c(Cl)cc(C)cc1Cl`, the outcome in test [6], in test [7], in [8], in test [9], in test [10] and in test [11] was inactive.

With `O=Cc1cccc(Oc2ccccc2)c1`, the outcome in test [6], in test [7], in test [8], in test [9], in test [10] and in test [11] was inactive.

For the compound `CCCCC(CC)CO[N+](=O)[O-]` (stereo unspecified), the outcome in test [6], in test [7], in test [8], in test [9], in [10] and in test [11] was inactive.

`C(=NC1CCCCC1)=NC1CCCCC1`: the AC50 in [6] is 5.82 µM (active); in test [7], 7.83 µM (active); in test [8], 13.4 µM (active); in test [9], 7.21 µM (active); in [10], 10.7 µM (active); in [11] it was 12.4 µM (active).

Turning to `C=C(C)C(=O)[O][Sn]([CH2]CCC)([CH2]CCC)[CH2]CCC`, the concentration at half-maximal activity (AC50) was 0.0826 µM (active) in test [1]; 84.6 nM (active) in test [2]; 2.77 µM (active) in test [3]; 335 nM (active) in test [4]; 0.0547 µM (active) in test [5].

Take `COP(=S)(OC)Oc1cc(Cl)c(Cl)cc1Cl`: the result in test [6], in test [7], in test [8], in test [10] and in test [11] was inactive. Further, the half-maximal activity concentration (AC50) in [9] was 31.9 µM (active).

For `COP(=S)(OC)Oc1ccc(Sc2ccc(OP(=S)(OC)OC)cc2)cc1`, the figures for the AC50 in test [6], in [7] and in test [9] were 28.7 µM (active), 28.6 µM (active) and 27.4 µM (active), respectively. Also, the result in test [8], in test [10] and in test [11] was inactive.

Consider `COc1cc(OC)nc(NC(=O)NS(=O)(=O)c2ncccc2C(=O)N(C)C)n1`, for which the result in test [6], in test [7], in [8], in test [9], in test [10] and in test [11] was inactive.
